Assay outcomes as filed in PubChem.
CRFR2-BP antag: CRF-BP/CRF-R2 complex antagonism; HEK293 CRF-R2/CRF-BP, CRF-induced calcium fluorescence; inhibition, % at 11.8 µM; 350,000 tested, 0.59% active; AID 588475;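 active means inhibition of the ligand-induced calcium signal above about 50% at the single tested concentration, limit read from the data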
NOD2 RIPK2 PPI: blocks binding of human NOD2 to RIPK2 | CHO BLA complementation NOD2-RIPK2, CCF4 ratio | inhibition, % at 4.98 µM | 360,000 tested, 0.38% active; in the data active means inhibition above about 21%
HTR2A ag: mouse HTR2A agonism via beta-arrestin recruitment | P35363 | CHO-K1 mHTR2A beta-arrestin complementation, luminescence; percent of 30 µM serotonin response | activation, % at 7.6 µM | 360,000 tested, 0.66% active | AID 624169;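 active means activation above a run cutoff, the mean activation of all tested compounds plus 3 SD, cut at about 14% in these data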
ABHD5 PLIN5 PPI: blocks binding of human ABHD5 to perilipin-5; Q00G26+Q8WTS1; Split G. princeps luciferase complementation, luminescence, 4 h; inhibition, % at 4 µM; 360,000 tested, 0.78% active; AID 602281;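 active means inhibition above the mean inhibition across every tested compound plus 3 SD, cut at about 22% in these data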
TLR9-MyD88 inh: TLR9-MyD88 interaction inhibition; CHO BLA complementation TLR9-MyD88, CCF4 FRET ratio; inhibition, % at 4.98 µM; 340,000 tested, 0.21% active; AID 504734;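 active means inhibition above the mean over all tested compounds plus 3 SD, cut at about 21% in these data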
TLR4 MyD88 comp: TLR4-MyD88 interaction inhibition in cells; O00206+Q99836; HeLa CL3-4 TLR4/MyD88 BLA complementation, FRET ratio; inhibition, % at 8.4 µM; 200,000 tested, 0.18% active; AID 861; in the data active means inhibition above about 25%
Target sequence (O00206 whole entry, looked up): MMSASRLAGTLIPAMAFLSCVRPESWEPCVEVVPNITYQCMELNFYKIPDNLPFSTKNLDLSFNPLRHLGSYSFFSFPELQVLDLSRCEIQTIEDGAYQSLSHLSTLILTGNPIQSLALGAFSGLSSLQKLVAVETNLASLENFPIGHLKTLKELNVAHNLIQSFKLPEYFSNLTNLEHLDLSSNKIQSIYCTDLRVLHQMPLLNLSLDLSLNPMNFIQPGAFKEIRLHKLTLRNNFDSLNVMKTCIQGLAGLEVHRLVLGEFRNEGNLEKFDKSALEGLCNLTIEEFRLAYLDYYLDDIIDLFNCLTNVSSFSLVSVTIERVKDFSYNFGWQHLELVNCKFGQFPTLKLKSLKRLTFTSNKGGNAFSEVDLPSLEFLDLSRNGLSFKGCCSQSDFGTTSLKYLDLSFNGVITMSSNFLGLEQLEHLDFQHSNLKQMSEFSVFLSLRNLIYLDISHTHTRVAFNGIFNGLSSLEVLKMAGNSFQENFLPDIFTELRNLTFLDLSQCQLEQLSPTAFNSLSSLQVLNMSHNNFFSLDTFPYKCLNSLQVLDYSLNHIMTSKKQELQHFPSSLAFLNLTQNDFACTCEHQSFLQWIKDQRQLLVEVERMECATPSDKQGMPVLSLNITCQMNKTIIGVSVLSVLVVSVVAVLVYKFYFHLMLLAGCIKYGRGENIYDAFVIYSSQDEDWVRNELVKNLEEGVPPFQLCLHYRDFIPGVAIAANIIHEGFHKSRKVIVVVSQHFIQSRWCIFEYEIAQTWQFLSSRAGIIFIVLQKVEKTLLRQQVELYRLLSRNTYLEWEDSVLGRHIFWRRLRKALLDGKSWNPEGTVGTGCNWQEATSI
Target sequence (Q99836 whole entry, looked up): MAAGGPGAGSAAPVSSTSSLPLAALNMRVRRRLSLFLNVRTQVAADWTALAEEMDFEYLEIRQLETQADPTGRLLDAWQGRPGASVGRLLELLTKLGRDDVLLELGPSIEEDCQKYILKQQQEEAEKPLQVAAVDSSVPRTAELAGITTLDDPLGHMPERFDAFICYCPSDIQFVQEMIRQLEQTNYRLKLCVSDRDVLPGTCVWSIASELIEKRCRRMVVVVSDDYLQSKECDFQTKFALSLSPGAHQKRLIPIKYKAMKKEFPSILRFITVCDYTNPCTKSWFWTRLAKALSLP
TLR4 MyD88 cnf: TLR4-MyD88 interaction inhibition confirmed. shares compounds with TLR4 MyD88 comp. HeLa CL3-4 BLA complementation, CCF4 FRET ratio. inhibition, % at 8.4 µM. 350 tested, 50% active. AID 941;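 active means mean inhibition across three repeat runs above about 25% carried over from the earlier screen, limit read from the data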
BLA inhibitor ct: inhibits beta-lactamase activity, counter-screen to TLR4-MyD88 binding inhibitors. shares compounds with TLR4 MyD88 comp. HeLa BLA reporter, CCF4 FRET ratio. inhibition, % at 8.4 µM. 350 tested, 63% active. AID 1237;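 active means mean inhibition over three repeats above about 26% taken from the earlier screen, limit read from the data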;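 further: HeLa cells stably expressing beta-lactamase reporter as counterscreen for TLR4-MyD88 inhibitors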
Each line names hits and unclear results; the compound was inactive in the other large screens (follow-up assays come after a bar, where shown). In the library only some 2.4% were active in any assay of this set; here they are far more common.

CNC(=O)C[C@H]1C(=O)N(c2ccc(OC)cc2)C[C@@H]1CSC	none (no result: TLR4 MyD88 comp)
CC1=NOC(=O)/C1=C\c1ccc(-c2ccc(Cl)cc2Cl)o1	TLR4 MyD88 comp 28 | TLR4 MyD88 cnf inactive | BLA inhibitor ct inactive
COc1cc2c3nnc(-c4ccccc4)c-3cn(Cc3ccccc3F)c2cc1OC	TLR4 MyD88 comp 33 (no result: NOD2 RIPK2 PPI, HTR2A ag, ABHD5 PLIN5 PPI, TLR9-MyD88 inh) | TLR4 MyD88 cnf inactive | BLA inhibitor ct 31
COc1cc(Cl)ccc1OC1(C)CCN(Cc2c(F)cccc2F)C1 (stereo not drawn)	none (no result: CRFR2-BP antag, TLR9-MyD88 inh, TLR4 MyD88 comp)
COc1ccc(/C=C/C(=O)c2ccccc2O)cc1	none
O=[N+]([O-])c1c(Nc2ccc(O)cc2)cc(N2CCOCC2)c2nonc12	none
CCOC(=O)c1nc2sc(C)c(C)c2c(=O)[nH]1	none
COc1cc(NC(=O)C2CCCO2)c(OC)cc1Cl (stereo not drawn)	none
CC(=O)Nc1cccc(-c2cccc3nccn23)c1	none (no result: CRFR2-BP antag, TLR9-MyD88 inh, TLR4 MyD88 comp)
CCn1c(SCC(=O)NCc2ccccc2)nc2nc3c(cc2c1=O)CCCC3	TLR4 MyD88 comp 25 | TLR4 MyD88 cnf inactive | BLA inhibitor ct inactive
CC1=C(C(=O)N(C(C)C)C(C)C)CC(CC(=O)NCCN2CCOCC2)C(=O)N1Cc1ccc(C(C)(C)C)cc1 (stereo not drawn)	none (no result: CRFR2-BP antag, TLR9-MyD88 inh, TLR4 MyD88 comp)
O=C1c2cccc3c(N4CCCCC4)ccc(c23)C(=O)N1c1ccc(O)cc1	TLR4 MyD88 comp 31 | TLR4 MyD88 cnf 30 | BLA inhibitor ct 48
CC(C)C(=O)Nc1cccc(-c2nc3ccccc3o2)c1	TLR4 MyD88 comp 25.7 | TLR4 MyD88 cnf inactive | BLA inhibitor ct inactive
Cc1ccc(C(=O)N/N=C(/CC(=O)c2cccs2)C(F)(F)F)cc1	CRFR2-BP antag 80
COc1ccccc1CNC(=O)CCN1C(=O)c2ccccc2C1=O	none (no result: TLR4 MyD88 comp)
COc1ccc(-c2ccccc2)cc1NC(=O)[C@@H]1O[C@H](CO)[C@H](O)[C@H](O)[C@H]1O	none (no result: CRFR2-BP antag, TLR9-MyD88 inh, TLR4 MyD88 comp)
COc1ccc(C(C)(NC(C)=O)c2nc(-c3ccccc3OC)cs2)cc1 (stereo not drawn)	none (no result: CRFR2-BP antag, TLR9-MyD88 inh, TLR4 MyD88 comp)
Cc1ccc(C)c(N(CC(=O)N/N=C/c2ccc(-c3ccc([N+](=O)[O-])cc3)o2)S(=O)(=O)c2ccccc2)c1	TLR4 MyD88 comp 55 | TLR4 MyD88 cnf 58 | BLA inhibitor ct 87
CC1CC(C)CN(C(=O)Cc2c(C(=O)O)[nH]c3ccc(Cl)cc23)C1 (stereo not drawn)	none
CC1=C(C)CC(C(=O)NCc2ccccc2F)C(C(=O)O)C1 (stereo not drawn)	none (no result: CRFR2-BP antag, TLR4 MyD88 comp)
O=[N+]([O-])c1ccc(N/N=C/c2c[nH]c3ccccc23)c(S(=O)(=O)Nc2ccc(Cl)cc2)c1	TLR4 MyD88 comp 56.7 | TLR4 MyD88 cnf 43.3 | BLA inhibitor ct 64.8
S=c1[nH]cc(-c2ccccc2)n1-c1cccc(Cl)c1	none
CCOc1ccc(N2C(=O)CC(Sc3nnnn3-c3ccccc3)C2=O)cc1 (stereo not drawn)	ABHD5 PLIN5 PPI 26.9
O=C(NCC1CCCCC1)c1csc([C@@H]2O[C@H](CO)[C@H](O)[C@H](O)[C@H]2O)n1	none (no result: CRFR2-BP antag, TLR9-MyD88 inh, TLR4 MyD88 comp)
COc1ccccc1NS(=O)(=O)c1cc([N+](=O)[O-])ccc1N/N=C/c1c(C)[nH]c2ccccc12	TLR4 MyD88 comp 36.3 | TLR4 MyD88 cnf inactive | BLA inhibitor ct 44.8
CC(C)(C)C(=O)Nc1c2c(nn1-c1ccc(F)cc1)CSC2	none (no result: TLR4 MyD88 comp)
c1ccc(-c2cn3nc(-c4ccccc4)c(-c4ccccc4)nc3n2)cc1	TLR4 MyD88 comp 51.8 | TLR4 MyD88 cnf 43.5 | BLA inhibitor ct 72.9
O=C(Nc1nc(-c2ccccc2)cs1)c1ccc2c(c1)S(=O)(=O)c1ccccc1C2=O	CRFR2-BP antag 85.8
CCCCNC(=O)CSc1nc2ccsc2c(=O)n1C1CCN(C(=O)OCC)CC1	TLR4 MyD88 comp 47.5 | TLR4 MyD88 cnf inactive | BLA inhibitor ct inactive
O=c1cc(-c2c(F)c(F)c(F)c(F)c2F)oc2c(F)c(F)c(F)c(F)c12	TLR4 MyD88 comp 42 (no result: CRFR2-BP antag, NOD2 RIPK2 PPI, HTR2A ag, ABHD5 PLIN5 PPI, TLR9-MyD88 inh) | TLR4 MyD88 cnf 38 | BLA inhibitor ct inactive
